Compound activity as filed in PubChem BioAssay.
In the library only some 9.1% were active in any assay of this set; here they are far more common.
M1 agonist: agonists of M1 muscarinic receptor | CHO-M1 cells, Fluo-4 calcium fluorescence, agonist mode; hits give high values | B-score at 10 µM | 64,000 compounds, 3% hits;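 active = fluorescence rise, raw or as B-score row- and column-corrected plate score, outside the 99.7% band of its plate's samples, either direction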
D1 mod: allosterically modulates the human D1 dopamine receptor; P21728; B-score at 10 µM; HEK293 D1, CRE-luciferase, dopamine EC30 potentiation; actives deviate in either direction; 58,000 compounds, 5.9% hits; AID 641;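 active = luminescence count or its row- and column-corrected plate score outside the 99.7% band of the plate's sample wells, on either side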
Htt clearance: mutant huntingtin protein clearance; HeLa Exon1htt(103Q)mCFP, aggregate imaging; zero = plate's median compound well; inhibition, % at 1.5 µM; 47,000 compounds, 0.42% hits; AID 853;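 active = inhibition of aggregate fluorescence above about 70%, also judged a hit by eye on the cell image, limit read from the data, passing the limit was not always enough; inconclusive = no rule stated for this call; inactive = not judged a hit on image review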;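 note: cells exposed to compound for three days before fixation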
M1 antag: antagonists of rat M1 muscarinic receptor; CHO-M1 cells, Fluo-4 calcium, ACh EC80 antagonist mode; hits give low values; B-score at 10 µM; P08482; 64,000 compounds, 3.4% hits;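 active = calcium fluorescence response, raw or row-and-column corrected B-score, differing from the plate sample mean either way at a set confidence level, mostly lower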
Target sequence (P08482 whole entry, looked up): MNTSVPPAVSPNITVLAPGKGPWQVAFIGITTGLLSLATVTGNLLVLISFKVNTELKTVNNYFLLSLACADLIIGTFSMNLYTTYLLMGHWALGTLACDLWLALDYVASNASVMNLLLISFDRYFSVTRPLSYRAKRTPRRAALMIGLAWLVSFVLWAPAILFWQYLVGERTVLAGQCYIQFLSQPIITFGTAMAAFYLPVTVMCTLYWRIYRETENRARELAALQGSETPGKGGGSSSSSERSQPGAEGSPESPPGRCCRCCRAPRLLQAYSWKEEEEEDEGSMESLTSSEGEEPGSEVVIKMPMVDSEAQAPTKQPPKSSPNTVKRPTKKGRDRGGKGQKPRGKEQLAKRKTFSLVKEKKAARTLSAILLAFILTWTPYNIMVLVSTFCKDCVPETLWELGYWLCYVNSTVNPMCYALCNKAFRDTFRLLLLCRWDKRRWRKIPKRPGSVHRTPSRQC
Hits are given with their value; – = inactive; ? = inconclusive; · = no result shown.

SMILES | M1 agonist | D1 mod | Htt clearance | M1 antag
Cc1ccc(C(=O)c2coc3ccc(O)c(CN4CCN(C)CC4)c23)cc1 | – | -3.1 | – | –
Cc1cc2c(cc1C)NC(c1c(C)n(C)n(-c3ccccc3)c1=O)C1=C(CC(C)(C)CC1=O)N2 (configuration not stated) | 47 | – | · | –
CCn1c(NCc2cc(Br)ccc2NS(=O)(=O)c2ccc(C)cc2)nc2ccccc21 | · | · | – | ·
Cc1ccc2nsnc2c1S(=O)(=O)N1CCN(CCc2ccccc2)CC1 | – | -4.7 | · | –
Cc1cc(NC(=O)CSc2nc(CCC3CCCC3)nc3ccccc23)no1 | – | – | 84 | –
Cc1ccc2nc(Nc3ncc4c(n3)CCCC4=O)nc(C)c2c1 | – | – | · | -2.7
O=c1c2c3nc4ccccc4nc3n(/N=C/c3cccs3)c2ncn1-c1ccccc1 | – | – | · | –
Cc1ccc2nc3c(cc(C#N)c(=O)n3CC3CCCO3)c(=O)n2c1 (configuration not stated) | – | -3.6 | · | –
CC(C)(C)C(=O)NC1CCN(C(=O)N2CCCC2)CC1 | – | – | 99 | –
S=C(Nc1ccccn1)c1ccccn1 | – | -2.6 | – | –
Cc1cccc(N2CCN(C(=O)C(Cc3ccccc3)n3cccc3)CC2)c1C (configuration not stated) | · | · | – | ·
CC(C)Sc1nc2c(c(=O)[nH]c(=O)n2C)n1Cc1ccc(Cl)cc1 | – | 23 | – | –
COc1cc(C2C(C#N)=C(N)Oc3cc(C)n(Cc4ccccn4)c(=O)c32)cc2c1OCO2 (configuration not stated) | 34 | – | · | -10
Cc1ccc(C(=O)Nc2sc3c(c2C(=O)O)CCCCC3)o1 | – | -3 | · | –
COc1ccc(C2C=C(c3ccc(Br)cc3)Nc3nc(N4C(=O)CCC4=O)nn32)cc1 (configuration not stated) | 21 | – | – | –
COc1ccccc1N1CCN(S(=O)(=O)c2ccc(Cl)s2)CC1 | – | · | – | –
O=C(c1cc2ccccc2oc1=O)N1CCN(c2ccc(N3CCOCC3)nn2)CC1 | – | – | – | –
O=C(Cc1ccccc1)N1CCN(C(=O)c2ccco2)CC1 | · | · | – | ·
CCOC(=O)c1c(C)n(C)c2ccc(OCC(O)CN3C(=O)c4ccccc4S3(=O)=O)cc12 (configuration not stated) | 7.2 | – | · | –
CCOC(=O)c1ccc2nc(C)c3c(c2c1)OC(C)C3 (configuration not stated) | – | -2.7 | – | –
Cc1cccc2nc(C(F)(F)F)nc(=O)n12 | – | – | · | –
Cc1ccc2c(c1)-c1c(cnn1CC(=O)O)CO2 | – | – | · | –
Cn1c(C(=O)NCCN2CCN(c3ccccc3F)CC2)cc2c(=O)n(C)c3ccccc3c21 | – | -3.7 | · | –
CC(C)CCN=Cc1c(O)n(-c2ccccc2)c(=O)c2ccccc12 | · | · | – | ·
CC(=O)C1=C(O)C(=O)N(c2ccc(C)cc2)C1c1ccccn1 (configuration not stated) | · | · | – | ·
SMILES | M1 agonist | D1 mod | Htt clearance | M1 antag
COc1ccccc1N1CCN(C(=O)CSc2nc(C)c(Cc3ccccc3)c(=O)[nH]2)CC1 | – | – | 80 | –
COc1ccccc1Nc1nc(N)nc(CN2CCOCC2)n1 | – | – | · | –
Cc1oc(-c2ccc(Cl)cc2)nc1CN1CCCC(C(=O)N2CCc3ccccc32)C1 (configuration not stated) | – | – | · | –
Cn1c(=O)[nH]c(=O)c2c1nc(SCC(=O)Nc1ccccc1)n2Cc1ccccc1 | – | – | · | –
CC1CCN(C(=O)CSc2nnc(-c3cc4ccccc4cc3O)n2Cc2ccco2)CC1 | – | – | · | –
COCCn1c(=O)[nH]c2cc(C(=O)NCCN3CCN(c4ccccc4F)CC3)ccc2c1=O | · | – | · | ·
Cn1c(=O)n(Cc2ccccc2)c(=O)c2c1nc1n2CCCN1Cc1ccccc1 | – | – | – | 2.9
CCn1c(SCC(=O)N2CCCC2)nc2c(c1=O)SC(C)C2 (configuration not stated) | – | – | · | –
Cc1cc(CNC(=O)Cc2c(F)cccc2Cl)nn1C | – | – | – | –
CC1=C(C(=O)Nc2ccccc2)C(c2cccnc2)n2nc(-c3cccnc3)nc2N1 (configuration not stated) | – | – | – | –
CCOc1ccccc1NC(=O)c1c(NC(=O)CNCc2ccco2)sc2c1CCC2 | – | – | · | -8.1
CCCCN1C(=O)c2ccc(C(=O)NC3=NCCS3)cc2C1=O | – | · | – | –
Cc1ccc(C)c(Cn2cnc3c(cnn3C(C)(C)C)c2=O)c1 | · | -2.6 | · | ·
CCCCNC(=O)Cc1coc2ccc3ccccc3c12 | · | · | – | ·
Fc1cccc(Nc2nc3ccccc3n3nnnc23)c1 | · | · | – | ·
COc1cc(-c2nnc(SCC(=O)/C(C#N)=C(\C)N)o2)cc(OC)c1OC | · | · | – | ·
CCOC(=O)C1CCN(c2nc3ccccc3nc2C(C#N)C(=O)NCCc2ccccc2)CC1 (configuration not stated) | 33 | – | · | –
COc1ccc(-c2nnn(CC(=O)N(Cc3cccs3)C(C)C(=O)NC3CCCC3)n2)cc1OC (configuration not stated) | – | 4 | · | –
Cc1cc(C)nc(SC2=CS(=O)(=O)c3ccccc32)n1 | – | – | – | –
Cc1nn(C(=O)c2ccc3c(c2)OCO3)c(N)c1-c1ccccc1 | – | -5.7 | · | –
COc1cccc2c3c(c(C)nc12)CC(C)O3 (configuration not stated) | – | -3.4 | ? | –
CCOC(=O)CSc1nc(N)c(C#N)c(-c2ccc(OCC)cc2)c1C#N | – | – | – | –
Cc1ccc(C)n1C1CCS(=O)(=O)C1 (configuration not stated) | – | -4.6 | – | –
COc1ccc(C(=O)c2coc3ccc(O)c(CN4CCCC4)c23)cc1 | – | – | · | –
Cc1occc1-c1nnc(SCC(=O)N(C)CCC#N)n1N | · | · | – | ·
SMILES | M1 agonist | D1 mod | Htt clearance | M1 antag
COc1cccc(CSc2nnc(-c3ccco3)n2C)c1 | – | – | – | –
Cc1nn(-c2ccc(F)cc2F)c2c1-c1nc(N3CCCC3)ncc1CC2 | – | -5.9 | – | –
O=C1/C(=C/Nc2ccc3c(c2)OCO3)CCc2ccccc21 | – | -6.1 | · | –
Cc1nc(NCCCn2ccnc2)c2ccccc2n1 | – | · | · | –
Cc1cc(=O)cc(C)n1-c1ccc2c(c1)nc(C)n2-c1ccccc1 | – | – | · | 2.2
COc1cc2nc(SCC(=O)NCc3ccco3)n(Cc3ccc(Cl)cc3)c(=O)c2cc1OC | – | -3.8 | – | –
Cc1ccc2nc3c(cc2c1)c(NC(=O)c1cccnc1)nn3C | – | -4.4 | · | –
c1ccc(C2=NC(c3ccccc3)N=C(c3ccccc3)N2)cc1 | · | · | – | ·
CC(C)(C)C(=O)NC1CCN(S(C)(=O)=O)CC1 | · | · | – | ·
COc1ccccc1-n1cnnc1SC1CCOC1=O (configuration not stated) | – | – | · | 2.8
CCOC(=O)Cn1cc(C(=O)c2ccco2)c2ccccc21 | – | – | – | –
Clc1cccc2sc(N3CCCC3)nc12 | – | -6.5 | – | –
CC1=CC(C#N)(C#N)C(C#N)(C#N)C(c2ccccc2)N1 (configuration not stated) | 25 | – | · | –
Cc1c(C(=O)OCCOc2ccccc2)[nH]c2c1C(=O)CCC2 | – | -3.8 | · | –
CCCCNC(=O)C(C#N)c1nc2ccccc2nc1N1CCN(c2ccccc2F)CC1 (configuration not stated) | 36 | – | – | –
